Assay outcomes from PubChem BioAssay.
This is a sample that favours compounds with a hit; in the whole collection about 1.2% have one here.
GALK inhibitor: inhibitors of human galactokinase; P51570; Potency, µM (top dose mostly 57.5 µM), most hits filed as inhibitors; Purified GALK, Kinase-Glo residual ATP luminescence; 270,000 compounds, 0.007% hits; AID 1868
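ATP-depletion format; final 35 uM ATP, 100 uM D-galactose, 5 nM enzyme; pH 8.0 HEPES/Mg2+ buffer; 60 min RT; luminescence read 10 min after detection reagent.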
NPSR antag: antagonists of human neuropeptide S receptor cAMP signaling | 220,000 compounds, 1% hits | Potency, µM (doses to about 38.3 µM), hits mostly inhibitors | Q6W5P4 | CHO-NPSR cells, cAMP TR-FRET, antagonist mode; also: nearly all actives have a fitted effect of over 50% in size
Target sequence (Q6W5P4 whole entry, looked up): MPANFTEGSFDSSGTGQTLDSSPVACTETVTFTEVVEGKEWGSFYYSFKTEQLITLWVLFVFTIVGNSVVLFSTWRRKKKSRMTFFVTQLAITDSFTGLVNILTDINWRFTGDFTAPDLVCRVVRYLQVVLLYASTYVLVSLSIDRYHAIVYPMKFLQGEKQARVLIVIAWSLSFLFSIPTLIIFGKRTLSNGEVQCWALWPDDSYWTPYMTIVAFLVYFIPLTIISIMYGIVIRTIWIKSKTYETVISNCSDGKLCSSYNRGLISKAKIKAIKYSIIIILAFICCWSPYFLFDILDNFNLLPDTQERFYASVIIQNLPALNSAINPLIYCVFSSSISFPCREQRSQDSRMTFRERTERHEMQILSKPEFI
rTrxR1 inhibitor: blocks rat thioredoxin reductase 1 | O89049 | AID 588453 | 390,000 compounds, 1% hits | recombinant rTrxR1, NADPH fluorescence consumption, selenite substrate | Potency, µM (titrated, usually from 114 µM), actives largely listed as inhibitors; also: nearly all actives have a fitted effect of over 65% in size
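Rat TrxR1 (90 nM in the dispensed reagent) was pre-reduced with 400 uM NADPH for 5 min at room temperature, then incubated with compound for 15 min. After 400 uM selenite was added, NADPH fluorescence (Ex 340/Em 450 nm) was followed for 8 min.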
TrxR1 substrate: substrates of rat thioredoxin reductase 1. Potency, µM (series often up to 114 µM). O89049. purified TrxR1 substrate turnover, NADPH consumption readout. 390,000 compounds, 0.01% hits; also: nearly all actives have a fitted effect of over 50% in size
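Rat TrxR1, dispensed at 90 nM, was prereduced with 400 uM NADPH (final) for 5 min at ~22 deg C, then incubated with compound 15 min before 400 uM selenite. A first-read NADPH fluorescence drop versus no-compound background flagged substrates.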
A number is an active result; . = inactive; ? = inconclusive; / = not tested or not shown; ! = not active in a repeat; [ ] = remark or other dose. Calls follow the shape of the dose curve; as a rule, active = well fitted curve in the direction sought with a large enough effect; inconclusive = small, poorly fitted or top-dose-only effect, or another doubt; inactive = no such curve, though single readings can be large; an effect the other way counts as inactive or inconclusive.

SMILES	GALK inhibitor	NPSR antag	rTrxR1 inhibitor	TrxR1 substrate
CN(CC(=O)Nc1ccc(Cl)cc1)S(=O)(=O)c1ccc2c(c1)n(C)c(=O)c(=O)n2C	.	/	.	.
O=C(O)CCNc1cc(N2CCN(C(=O)c3ccco3)CC2)c2noc3c2c1C(=O)c1ccccc1-3	.	/	35µM	.
CC1(C)CCC(c2ccc(Cl)cc2)=C(CN2CCN(c3ccc(C(=O)NS(=O)(=O)c4ccc(N[C@H](CCN5CCOCC5)CSc5ccccc5)c(S(=O)(=O)C(F)(F)F)c4)cc3)CC2)C1	/	/	.	.
COc1ccc(S(=O)(=O)Cc2ccc(C(=O)O)o2)cc1	.	/	.	.
Cc1nnc(NC(=O)c2nc(S(=O)(=O)Cc3ccccc3C)ncc2Cl)s1	.	/	50.1µM	.
COc1ccccc1C(=O)NNC1=C(C(=O)C(F)(F)F)CCC1	.	.	45µM	.
O=C(/C=C/c1ccccc1Cl)c1cccnc1	.	.	7.08µM	.
COc1ccc(C2=Nn3c(nnc3-c3ccccc3Cl)SC2)cc1OC1CCCC1	/	/	7.08µM	.
O=C(O)c1ccccc1Nc1ccc([N+](=O)[O-])cc1	.	.	.	.
O=C(/C=C/c1cccc([N+](=O)[O-])c1)c1ccco1	.	/	18µM	.
Cc1nnc(SCC2=C(C(=O)O)N3C(=O)C(NC(=O)COc4ccc(F)cc4)C3SC2)s1 (stereo unspecified)	/	/	4µM	.
Cc1ccc2occ(CC(=O)N(Cc3ccccc3Cl)C3CCS(=O)(=O)C3)c2c1 (stereo unspecified)	/	/	.	.
COC(=O)c1c(S(C)(=O)=O)nc(-c2ccccc2)[nH]c1=O	.	.	40µM	.
CCOC(=O)CC1C(=O)NCCN1c1nc2c(C)cccn2c(=O)c1/C=C1\SC(=S)N(CC(C)C)C1=O (stereo unspecified)	.	10µM	/	/
Clc1ccccc1C(c1ccccc1)(c1ccccc1)n1ccnc1	.	5µM	.	.
N#Cc1ccccc1NC(=S)NC(=O)c1cccs1	.	/	2.24µM	.
COc1ccc(CN2[C@@H](CC(=O)O)c3ccc(/C=C/C(=O)O)cc3S2(=O)=O)cc1	/	/	.	.
CCc1ccc(-c2nc3c(=O)n(C)c(=O)nc-3n(CC)n2)cc1	/	/	.	35.5µM
Cc1ccc(S(=O)(=O)/N=C2/C=C(Sc3ncn[nH]3)C(=O)c3ccccc32)cc1	.	10µM	?	10µM
CCCCNc1ccc(/C=C2\C=Cc3ccccc32)cc1	/	/	.	.
CCC(=O)O[C@]1(C(=O)CCl)[C@@H](C)C[C@H]2[C@@H]3CCC4=CC(=O)C=C[C@]4(C)[C@@]3(F)[C@@H](O)C[C@@]21C	.	2µM	.	.
Cc1cccc(/C=C/C(=O)c2ccc([N+](=O)[O-])o2)c1	/	/	1.3µM	.
CN(C)c1nc(C=C(C#N)C#N)c(Cl)n1-c1ccc(F)cc1	.	.	4.47µM	.
CCCCNC(=O)[C@@H]1CC=C[C@@H]2CCN(C3CCCCC3)C(=O)[C@@H]21	/	/	.	.
O=c1oc2ccccc2c(Cl)c1CN1CCCCC1	.	?	3.16µM	.
SMILES	GALK inhibitor	NPSR antag	rTrxR1 inhibitor	TrxR1 substrate
CCCN(C)CCCOc1cc2nc(N3CCCN(C)CC3)nc(NC3CCN(C)CC3)c2cc1OC	/	/	.	.
COCCN(CCOC)Cc1c(O)ccc2c1O/C(=C\c1ccc(C)o1)C2=O	.	/	50.1µM	?
C[n+]1ccc(C(c2c[nH]c3ccccc23)c2cc[n+](C)c3ccccc23)c2ccccc21	/	/	.	.
CCOC(=O)/C=C1\CN(Cc2cc(OC)c(OC)c(OC)c2)S(=O)(=O)c2ccc(C(F)(F)F)cc21	/	/	50.1µM!	.
Cc1noc(C(=O)Nc2ccc3c(c2)OCO3)c1Cl	.	.	.	.
O=c1oc2ccccc2c(N2CCCC2)c1CN1CCCC1	.	.	?	.
Cc1nc([N+](=O)[O-])c(Br)n1Cc1ccccc1	.	.	16µM	.
CCSc1nnc(NC(=O)c2nc(S(=O)(=O)Cc3ccc(F)cc3)ncc2Cl)s1	.	/	25µM	.
O=C(N/N=C/c1cc(Cl)cc([N+](=O)[O-])c1O)NC12CC3CC(CC(C3)C1)C2	/	10µM	.	.
CC1=NNC(=O)/C1=C\c1cn(-c2ccccc2)nc1-c1ccc(F)cc1	.	.	.	.
COc1cccc2sc(Nc3nc(-c4ccccn4)cs3)nc12	.	1µM	/	/
COc1cc(OC)c(NC2(c3ccccc3)C(=O)c3ccccc3C2=O)cc1Cl	/	/	.	.
C=CCNc1oc(-c2ccc(-c3ccccc3)cc2)nc1C#N	/	/	14µM	.
Cc1nc([N+](=O)[O-])c(Br)n1CC(=O)c1ccc(F)cc1	.	.	2.5µM	.
Cc1nc([N+](=O)[O-])cn1CC(=O)c1ccc(F)cc1	.	/	.	.
Cc1ccc(S(=O)(=O)NC2OC(=O)C(Cl)=C2Cl)cc1 (stereo unspecified)	.	.	10µM	.
Cn1c(=S)oc2ccccc21	/	.	.	.
O=C(CCN1CCC(c2ccccc2)C1)c1ccc2c(c1)OCCO2 (stereo unspecified)	.	.	0.28µM	.
CC1CC(C)CN(C(=O)c2ccc(-c3ccc([N+](=O)[O-])cc3)o2)C1 (stereo unspecified)	/	/	18µM	.
N#CC(C#N)=C1c2cc(S(N)(=O)=O)ccc2-c2ccc(S(N)(=O)=O)cc21	.	.	10µM	.
CCC(=O)OCOc1ccc(/C=C2/CCC(CN(C)C)C2=O)cc1 (stereo unspecified)	/	/	1.1µM	.
O=C(Nc1ccccc1)c1ccc(Br)c(S(=O)(=O)N2CCCCC2)c1	/	/	.	.
C=C1NN(CC2CC2)C(=O)N1c1ccc(OCc2ccccc2)cc1	/	/	.[0.0914 µM]	.[0.0914 µM]
CCOC(=O)c1ccc2c(c1)C1C=CCC1C(C(=O)O)N2 (stereo unspecified)	.	.	/	/
CCCOc1ccc(C2c3c(oc4ccccc4c3=O)C(=O)N2c2nnc(C(C)C)s2)cc1 (stereo unspecified)	/	/	.	.
SMILES	GALK inhibitor	NPSR antag	rTrxR1 inhibitor	TrxR1 substrate
CCOC(=O)N1CCN(C(=O)c2ccc(Cl)c(NC(=O)c3cccs3)c2)CC1	/	/	.	.
Cc1ccc(-c2cc(-c3ccc4c(c3)OCO4)c(C#N)c(N)n2)o1	.	?	.	.
CCCNC(=O)c1ccc(S(=O)(=O)c2ccc(OC)cc2)c([N+](=O)[O-])c1	.	/	?	.
Cn1cnc([N+](=O)[O-])c1Oc1cccc2ccccc12	.	.	8.9µM	.
Cc1ccc(C)c(NC(=O)c2nc(Cl)ccc2Cl)c1	.	.	.	.
CNc1ncnc(Sc2nc(N)nc3nc[nH]c23)c1[N+](=O)[O-]	/	/	1.3µM	.
COCCOC(=O)N1CCN(/[N+]([O-])=N/Oc2ccc([N+](=O)[O-])cc2[N+](=O)[O-])CC1	/	/	8.9µM	.[0.457 µM]
N#Cc1ccc(CSc2nnc(-c3ccccc3)n2Cc2ccco2)cc1	.	.	.	.
COc1cc(C(C2C(=O)CC(C)(C)CC2=O)C2C(=O)CC(C)(C)CC2=O)ccc1OC(C)=O	/	/	?	.
O=C(C[n+]1ccnc2ccccc21)c1ccc(Br)cc1	/	/	.	.
O=C(O)c1ccccc1Nc1cc(Cl)c2nonc2c1[N+](=O)[O-]	.	/	1.6µM	.
Brc1ccc[n+](CCC2CCCCC2)c1	/	/	.	.
CC(C)(C)n1ncc2c(=O)n(Cc3cc(F)ccc3Cl)cnc21	/	/	.	.
